# ChEMBL document CHEMBL3988442, “University of Dundee, Small-Polar-MMV Screening Library” (2021)
# Potency and affinity values are given separately.
# Target: Protein translocase subunit SecA (Escherichia coli (strain K12)) (UniProt P10408)
# Test: Assay to Identify E. coli SecA ATPase Inhibitors
# Assay type: functional
# Design: scale not given: direction of the effect not stated beside the values
# Conditions: 30 µM
# Protein translocase subunit SecA (Escherichia coli (strain K12)), sequence (P10408 whole entry): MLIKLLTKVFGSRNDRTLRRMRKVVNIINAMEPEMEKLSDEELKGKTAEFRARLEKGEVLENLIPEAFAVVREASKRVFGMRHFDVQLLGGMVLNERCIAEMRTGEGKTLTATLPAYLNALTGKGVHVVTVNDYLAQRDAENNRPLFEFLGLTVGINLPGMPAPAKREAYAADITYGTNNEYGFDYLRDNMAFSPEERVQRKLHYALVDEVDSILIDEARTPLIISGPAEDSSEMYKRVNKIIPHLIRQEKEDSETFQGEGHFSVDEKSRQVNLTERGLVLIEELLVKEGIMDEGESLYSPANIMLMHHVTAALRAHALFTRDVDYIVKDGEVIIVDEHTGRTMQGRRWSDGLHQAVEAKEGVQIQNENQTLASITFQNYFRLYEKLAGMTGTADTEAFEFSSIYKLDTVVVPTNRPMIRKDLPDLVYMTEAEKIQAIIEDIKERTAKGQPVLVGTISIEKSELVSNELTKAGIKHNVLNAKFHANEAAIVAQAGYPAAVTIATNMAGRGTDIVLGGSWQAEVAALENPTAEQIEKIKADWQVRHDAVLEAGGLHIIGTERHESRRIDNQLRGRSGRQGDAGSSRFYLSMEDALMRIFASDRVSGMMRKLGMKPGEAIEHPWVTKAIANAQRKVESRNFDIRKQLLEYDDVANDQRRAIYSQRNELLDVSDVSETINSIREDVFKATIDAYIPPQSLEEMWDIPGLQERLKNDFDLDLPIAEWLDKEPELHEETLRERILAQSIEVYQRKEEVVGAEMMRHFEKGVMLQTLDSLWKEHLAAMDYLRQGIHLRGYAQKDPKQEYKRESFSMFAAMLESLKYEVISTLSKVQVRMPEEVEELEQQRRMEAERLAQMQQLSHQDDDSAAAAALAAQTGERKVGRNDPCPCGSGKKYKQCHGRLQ
row,SMILES,Percent Effect [%]
1,O=C(c1cscn1)N1C[C@@H]2[C@@H](C1)OCC(=O)N2CC1CCCC1,-1.51
2,CN(CC(F)(F)F)C(=O)C1CSCN1C(=O)OC(C)(C)C (stereo not given),-2.64
3,Cc1nc(C2CCCN(C(=O)c3ccco3)C2)no1 (stereo not given),-7.21
4,Cn1ccc(C(=O)N2CCN(c3cc(C#N)ccn3)CC2)cc1=O,-6.91
5,CC(=O)N1CCOCC2(CCN(Cc3ccc(C)s3)CC2)C1,-3.46
6,CCc1cccc(N2CCC(NC(=O)c3cc[nH]n3)CC2)c1,-4.19
7,C[S+]([O-])c1nncn1CC(=O)c1ccc(Cl)c(Cl)c1 (stereo not given),-5.28
8,Cn1ccc(C(=O)N2CCN(c3ncccn3)CC2)cc1=O,-7.23
9,Cc1nccn1-c1cccc(C2CCCN(C3CCCCC3)C2)n1 (stereo not given),-7.63
10,CC(C)N1CCOCC2(CN(Cc3nccs3)CCO2)C1 (stereo not given),-5.04
11,Cc1ccc2c(c1)OCCCC2NCc1nnc2n1CCCCC2 (stereo not given),-3.75
12,NC(=O)c1csc(C(=O)N2CCCC(n3ccnc3)C2)c1 (stereo not given),-5.24
13,Cc1cc(CN(C)C(=O)C2CCCN(C(=O)c3cccs3)C2)no1 (stereo not given),-3.6
14,CS(=O)(=O)NCCNC(=O)C1(c2cccc(Cl)c2)CC1,-0.857
15,CC(C)CCN1CCN(Cc2nc(C3CC3)no2)CC1,-7.83
16,Cc1nnc2n1CCN(Cc1csc(-c3ccc(F)cc3)n1)C2,-4.19
17,Cc1cc(NC(=O)NCC(C)O)n(C)n1 (stereo not given),-5.54
18,O=C(c1cccc(NCCO)c1)N1CCOCC1,0.755
19,CNc1cc(C)nc(C2CN(Cc3ccc(C)nc3)CCO2)c1 (stereo not given),-2.49
20,Cc1ccc(CNC(=O)NCc2cccnc2N(C)C)s1,-4.97

row,SMILES,Percent Effect [%]
1,CN(CCN1CCOCC1)C(=O)CCc1cccc(Cl)c1,-0.257
2,CCC(=O)NCCc1cc(N2CCN(C(C)=O)CC2)nc(C2CC2)n1,-1.34
3,Cc1cc(NC(=O)NCc2cccnc2OC(C)C)n(C)n1,-2.88
4,CC(C)CCC(C)NC(=O)c1ccc(OCC(N)=O)cc1 (stereo not given),0.307
5,CN(C)C(=O)COC[C@]12COC[C@H]1CN(Cc1ccoc1)C2,-2.44
6,O=C(COCc1nc(-c2ccncc2)no1)N1CCCCCC1,-5.55
7,CCN(CC)C(=O)CCNC(=O)Cc1nc(-c2ccco2)oc1C,-7.31
8,O=C1COc2c(cccc2C(=O)N2CCCCC2Cn2cccn2)N1 (stereo not given),-1.42
9,CCN1CCCC1CN(CCN(C)C)S(=O)(=O)c1ccc(C#N)cc1 (stereo not given),-3.88
10,Cc1nsc(N2CCCN(c3nc(C4CC4)ns3)CC2)n1,-2.5
11,Cc1nc(CC(=O)N2CCCCC2c2ccn3ccnc3n2)cs1 (stereo not given),-1.88
12,CN(Cc1ccc(F)cc1)CC1(O)CCN(C(=O)c2ccccc2)C1 (stereo not given),-1.26
13,Cc1nc(NC(=O)CN2CCc3c(nc(C(C)C)n3C)C2)sc1C,-3.02
14,Cc1cccc(-c2ccc3nc(C4CCN(CC5CC5)CC4)nn3c2)c1,-0.334
15,CC(O)CN1CCC(CNCc2c[nH]nc2C(C)(C)C)CC1 (stereo not given),-6.44
16,FC(F)(F)Cc1noc(CN2CCCC2c2noc(C3CC3)n2)n1 (stereo not given),-1.65
17,COc1c(C2CCCN2CC(=O)Nc2cc(C)no2)c(C)nn1C (stereo not given),-5.41
18,CCN(Cc1ccc2c(c1)OCCO2)S(=O)(=O)N(C)C(C)C,-5.7
19,CN(Cc1cccc(F)c1)C(=O)CN1CCCCC1Cn1cncn1 (stereo not given),-1.08
20,Cc1nc(CN2CCCC2c2ccsc2)nc2ccccc12 (stereo not given),-1.18

# Target: T1, Ubiquitin-activating enzyme e1, putative (Leishmania donovani (strain BPK282A1)) (UniProt E9BSI1)
# T1 sequence (whole entry): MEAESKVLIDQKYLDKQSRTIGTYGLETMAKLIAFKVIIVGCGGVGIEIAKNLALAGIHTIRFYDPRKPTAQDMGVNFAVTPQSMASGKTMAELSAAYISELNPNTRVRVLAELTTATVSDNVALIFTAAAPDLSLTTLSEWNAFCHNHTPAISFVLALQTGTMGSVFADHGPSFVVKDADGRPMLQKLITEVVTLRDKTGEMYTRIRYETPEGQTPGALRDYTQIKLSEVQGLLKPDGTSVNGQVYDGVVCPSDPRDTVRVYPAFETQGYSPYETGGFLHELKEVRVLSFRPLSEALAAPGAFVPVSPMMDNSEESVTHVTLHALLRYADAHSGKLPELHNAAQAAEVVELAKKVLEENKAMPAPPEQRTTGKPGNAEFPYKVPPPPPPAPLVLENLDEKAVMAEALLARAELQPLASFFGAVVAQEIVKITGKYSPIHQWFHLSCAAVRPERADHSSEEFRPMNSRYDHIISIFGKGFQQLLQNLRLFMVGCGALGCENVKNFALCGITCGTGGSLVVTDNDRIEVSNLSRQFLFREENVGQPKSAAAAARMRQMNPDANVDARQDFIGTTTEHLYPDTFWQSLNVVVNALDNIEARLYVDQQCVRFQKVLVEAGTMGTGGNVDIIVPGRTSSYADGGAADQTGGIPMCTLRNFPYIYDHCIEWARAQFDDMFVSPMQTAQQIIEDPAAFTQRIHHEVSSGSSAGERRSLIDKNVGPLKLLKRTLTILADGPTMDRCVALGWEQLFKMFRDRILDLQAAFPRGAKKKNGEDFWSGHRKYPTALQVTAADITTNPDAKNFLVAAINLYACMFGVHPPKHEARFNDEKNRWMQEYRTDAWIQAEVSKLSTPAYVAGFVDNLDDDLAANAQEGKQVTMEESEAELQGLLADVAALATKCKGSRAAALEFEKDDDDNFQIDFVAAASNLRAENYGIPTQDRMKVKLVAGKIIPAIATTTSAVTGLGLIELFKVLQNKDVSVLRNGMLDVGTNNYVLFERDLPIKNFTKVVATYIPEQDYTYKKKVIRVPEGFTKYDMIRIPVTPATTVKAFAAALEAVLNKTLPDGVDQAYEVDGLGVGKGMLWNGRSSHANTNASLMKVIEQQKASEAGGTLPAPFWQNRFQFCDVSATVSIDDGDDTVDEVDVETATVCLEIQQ
# Test: Leishmania donovani Ubiquitin Activating Enzyme (LdE1)
# Assay type: functional
# Design: scale not given: direction of the effect not stated beside the values
# Conditions: 30 µM
row,SMILES,Percent Effect [%]
1,O=C(c1cscn1)N1C[C@@H]2[C@@H](C1)OCC(=O)N2CC1CCCC1,-54.5
2,CN(CC(F)(F)F)C(=O)C1CSCN1C(=O)OC(C)(C)C (stereo not given),2.74
3,Cc1nc(C2CCCN(C(=O)c3ccco3)C2)no1 (stereo not given),1.27
4,Cn1ccc(C(=O)N2CCN(c3cc(C#N)ccn3)CC2)cc1=O,13.5
5,CC(=O)N1CCOCC2(CCN(Cc3ccc(C)s3)CC2)C1,10.7
6,CCc1cccc(N2CCC(NC(=O)c3cc[nH]n3)CC2)c1,6.33
7,C[S+]([O-])c1nncn1CC(=O)c1ccc(Cl)c(Cl)c1 (stereo not given),8.11
8,Cn1ccc(C(=O)N2CCN(c3ncccn3)CC2)cc1=O,5.41
9,Cc1nccn1-c1cccc(C2CCCN(C3CCCCC3)C2)n1 (stereo not given),-4.05
10,CC(C)N1CCOCC2(CN(Cc3nccs3)CCO2)C1 (stereo not given),20.8
11,Cc1ccc2c(c1)OCCCC2NCc1nnc2n1CCCCC2 (stereo not given),2.7
12,NC(=O)c1csc(C(=O)N2CCCC(n3ccnc3)C2)c1 (stereo not given),3.8
13,Cc1cc(CN(C)C(=O)C2CCCN(C(=O)c3cccs3)C2)no1 (stereo not given),10.4
14,CS(=O)(=O)NCCNC(=O)C1(c2cccc(Cl)c2)CC1,9.72
15,CC(C)CCN1CCN(Cc2nc(C3CC3)no2)CC1,-2.7
16,Cc1nnc2n1CCN(Cc1csc(-c3ccc(F)cc3)n1)C2,5.41
17,Cc1cc(NC(=O)NCC(C)O)n(C)n1 (stereo not given),10.5
18,O=C(c1cccc(NCCO)c1)N1CCOCC1,13
19,CNc1cc(C)nc(C2CN(Cc3ccc(C)nc3)CCO2)c1 (stereo not given),4.05
20,Cc1ccc(CNC(=O)NCc2cccnc2N(C)C)s1,15.6

row,SMILES,Percent Effect [%]
1,CN(CCN1CCOCC1)C(=O)CCc1cccc(Cl)c1,13.2
2,CCC(=O)NCCc1cc(N2CCN(C(C)=O)CC2)nc(C2CC2)n1,6.76
3,Cc1cc(NC(=O)NCc2cccnc2OC(C)C)n(C)n1,8.86
4,CC(C)CCC(C)NC(=O)c1ccc(OCC(N)=O)cc1 (stereo not given),10.8
5,CN(C)C(=O)COC[C@]12COC[C@H]1CN(Cc1ccoc1)C2,2.7
6,O=C(COCc1nc(-c2ccncc2)no1)N1CCCCCC1,5.2
7,CCN(CC)C(=O)CCNC(=O)Cc1nc(-c2ccco2)oc1C,-2.67
8,O=C1COc2c(cccc2C(=O)N2CCCCC2Cn2cccn2)N1 (stereo not given),10.4
9,CCN1CCCC1CN(CCN(C)C)S(=O)(=O)c1ccc(C#N)cc1 (stereo not given),5.48
10,Cc1nsc(N2CCCN(c3nc(C4CC4)ns3)CC2)n1,11
11,Cc1nc(CC(=O)N2CCCCC2c2ccn3ccnc3n2)cs1 (stereo not given),-4.05
12,CN(Cc1ccc(F)cc1)CC1(O)CCN(C(=O)c2ccccc2)C1 (stereo not given),4.05
13,Cc1nc(NC(=O)CN2CCc3c(nc(C(C)C)n3C)C2)sc1C,5.41
14,Cc1cccc(-c2ccc3nc(C4CCN(CC5CC5)CC4)nn3c2)c1,5.48
15,CC(O)CN1CCC(CNCc2c[nH]nc2C(C)(C)C)CC1 (stereo not given),18.9
16,FC(F)(F)Cc1noc(CN2CCCC2c2noc(C3CC3)n2)n1 (stereo not given),13.5
17,COc1c(C2CCCN2CC(=O)Nc2cc(C)no2)c(C)nn1C (stereo not given),13.5
18,CCN(Cc1ccc2c(c1)OCCO2)S(=O)(=O)N(C)C(C)C,7.79
19,CN(Cc1cccc(F)c1)C(=O)CN1CCCCC1Cn1cncn1 (stereo not given),-2.6
20,Cc1nc(CN2CCCC2c2ccsc2)nc2ccccc12 (stereo not given),-16.5
